# This is a sample that favours compounds with a hit; in the whole collection about 8.8% have one here.
# KB-V1 MDR tox = kills drug-selected multidrug resistant KB-V1 cells; KB-V1 MDR cells viability, CellTiter-Glo, 72 h; Potency, µM (doses to about 46.1 µM), most hits filed as cytotoxic; 400,000 tested, 3.4% active; note: nearly all actives have a fitted effect of over 60% in size
#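 qHTS viability screen in drug-selected KB-V1 MDR cells: 72 h compound treatment at 37 degrees C, ATP luminescence end point.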
# IL1B secr inh = inflammasome signaling inhibition, IL-1 beta readout; THP-1 LPS/ATP IL-1B secretion, AlphaLISA, 16 h; hits give low values; activity change, % at 57.5 µM; AID 743279; 360,000 tested, 4.7% active; in the data active = activity change below about -50%; inconclusive = mostly about -30% to -49%
#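 THP-1 cells pretreated 1 hr with compounds (up to 57.5 uM final), then stimulated with LPS (250 ng/mL final) plus ATP (1.25 mM final); secreted IL-1B measured by AlphaLISA after 16 hr, decreased signal indicating inhibition.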
# KB-3-1 tox = KB-3-1 parental cell cytotoxicity | KB-3-1 viability, CellTiter-Glo ATP luminescence, 72 h | 400,000 tested, 1.4% active | Potency, µM (doses to about 46.1 µM), hits mostly cytotoxic | AID 1347075; note: nearly all actives have a fitted effect of over 60% in size
#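 Using CellTiter-Glo luminescence, growth of non-resistant KB-3-1 adenocarcinoma cells is assessed 72 h after pin-tool compound addition at 37 °C. Normalized responses across the concentration series yield fitted curves.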
# HT1080NT lethal = kills 2HG-producing HT-1080-NT fibrosarcoma cells; HT-1080-NT fibrosarcoma viability, CellTiter-Glo ATP luminescence, 48 h; Potency, µM (series often up to 46.1 µM), actives largely listed as cytotoxic; 360,000 tested, 1.6% active;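 note: NT is the 2HG producing partner of a matched IDH1 knockdown line; nearly all actives have a fitted effect of over 55% in size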
#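 A 48-hour cytotoxicity screen used HT-1080-NT cells plated 2 hours before compound delivery. ATP-based CellTiter-Glo luminescence measured viability, normalized to DMSO and no-cell controls.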
# HT1080 IDH1KD tx = kills HT-1080 cells with IDH1 knockdown; HT-1080 IDH1 knockdown viability, ATP luminescence, 48 h; Potency, µM (doses to about 46.1 µM), usual class: cytotoxic; 360,000 tested, 2% active
#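 In this qHTS, HT-1080 cells depleted of IDH1 are exposed for 48 h at 37 °C to compound titrations. Toxicity is scored from CellTiter-Glo luminescence, with DMSO as full viability and medium alone as none.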
# Numbers stand for hits; i = inactive; ? = inconclusive; nt = no result given; [ ] = another dose, or the depositor's remark. Unless noted, calls come from the whole dose curve; as a rule, active = well fitted curve in the direction sought with a large enough effect; inconclusive = small, poorly fitted or top-dose-only effect, or another doubt; inactive = no such curve, though single readings can be large; an effect the other way counts as inactive or inconclusive.
SMILES,KB-V1 MDR tox,IL1B secr inh,KB-3-1 tox,HT1080NT lethal,HT1080 IDH1KD tx
O=C(COC(=O)c1cc(-c2ccccn2)nc2ccccc12)Nc1ncc(C(F)(F)F)cc1Cl,i,i,i,i,i
NS(=O)(=O)c1ccc(N/N=C/c2cn(-c3ccccc3)nc2-c2cccs2)c([N+](=O)[O-])c1,i,i,?,?,7.3µM
CC(=O)Oc1cccc(N2C(=O)c3ccc(C(=O)O)cc3C2=O)c1,i,i,i,i,i
O=C(Nc1c[nH]c(=O)[nH]c1=O)c1ccccc1Cl,16µM,i,?,i,i
CCOc1ccc(NC(=O)c2cc(OC)nc3ccccc23)cc1,?,i,1.2µM,0.46µM,0.46µM
CC[C@]12c3[nH]c4ccccc4c3CCN1C(=O)C(CC(=O)NCc1cccc(C(F)(F)F)c1)C[C@@H]2C(=O)N1CCN(C(=O)C2CC2)CC1 (stereo partly specified),i,i,i,i,i
C=CCN(CC=C)S(=O)(=O)c1ccc2nc(NC(=O)C(C)C)sc2c1,?,i,3.7µM,3.7µM,7.3µM
CCN(CC)C(=O)CSc1nc2cc3c(cc2c(=O)n1CCCCCC(=O)NCc1ccc(OC)cc1)OCO3,?,-64.5,i,i,i
c1ccc2c(CCNc3ncnc4nc[nH]c34)cccc2c1,i,i,18µM,i,i
NC(COCc1ccccc1)c1csc(NC(=O)Nc2cccc(Cl)c2)n1 (stereo unspecified),i,-55.9,i,?,?
O=C(CNC1CCCCC1)Nc1cc(S(=O)(=O)N2CCOCC2)ccc1Cl,?,i,i,i,i
O=C(Nc1ccccc1)c1ccc(S(=O)(=O)NCc2ccco2)cc1,i,i,i,i,i
Cc1ccc(-c2nnc(-c3cccc(NC(=O)c4cccs4)c3)o2)cc1,12µM,i,i,i,i
Cc1ccccc1S(=O)(=O)N1CCN(c2nc(-c3cccs3)nc3ccccc23)CC1,nt,nt,nt,i,i
COc1cc(C2Nc3ccc4ncccc4c3C3=C2C(=O)CCC3)ccc1O (stereo unspecified),i,i,3.3µM,?,5.8µM
CC(O/N=C/c1ccccc1OC(F)F)C(=O)Nc1cccc(S(=O)(=O)N2CCOCC2)c1 (stereo unspecified),13µM,i,i,i,i
COc1ccc(OC)c(NC(=O)C2(C)CCN2C(=O)C2(c3ccccc3)CCCC2)c1 (stereo unspecified),i,i,i,i,i
O=C(CSc1nc2nn(-c3ccccc3)c(=O)c-2c2n1CCCCC2)Nc1ccc(F)cc1F,i,-56.2,i,i,i
COc1ccc(-c2nc(CS(=O)(=O)CC(=O)NCCc3cc(OC)ccc3OC)c(C)o2)cc1,8.2µM,i,i,i,i
CC1=C(C(=O)OC2CCCCC2)C(c2ccc(O)cc2)NC(=O)N1 (stereo unspecified),i,i,i,i,i
O=C(N/N=C/c1cc(Cl)ccc1O)c1ccncc1,?,i,?,6.5µM,4.1µM
CCOC(=O)c1c(-c2ccccc2)csc1NC(=S)NC,i,i,i,i,i
O=C(NCC(c1cccs1)N1CCOCC1)c1cc2ccccc2oc1=O (stereo unspecified),?,i,i,i[9.24 µM],i
COCCNC(=O)C1CCCN(C(=O)c2cc(C)n(C(C)(C)C)n2)CC1 (stereo unspecified),i,i,i,i,i
CCOC(=O)c1c(C)[nH]c(/C(C)=N/O)c1C,?,i,i,i,i
SMILES,KB-V1 MDR tox,IL1B secr inh,KB-3-1 tox,HT1080NT lethal,HT1080 IDH1KD tx
COc1ccc(C(C)=O)cc1CSc1nnc(Nc2ccc(C)cc2)s1,?,-66,?,?,?
Cc1cc(C)c(C#N)c(OCC(=O)c2ccc(Br)cc2)n1,5.8µM,i,i,i,?
Cc1cc(C)cc(C(=O)NCC(=O)N2CCN(C(c3ccccc3)c3ccccc3)CC2)c1,18µM,i,?,?,?
COc1cc(C(=O)N2CCN(c3cccc(C)c3C)CC2)cc(OC)c1OC,2.6µM,i,0.82µM,1.2µM,0.82µM
CC1CN(C(=O)c2ccccc2Nc2ccc(SC(F)F)cc2)CC(C)O1 (stereo unspecified),?,i,i,i,i
COc1ccccc1NC(=O)c1cnc(SCC(=O)NCC2CCCO2)n(C)c1=O (stereo unspecified),i,-97,?,i,i
Cn1cc(/C=C(\C#N)C(=O)Nc2ccccc2O)c2ccccc21,i,-62,i,i,i
COc1ccc(NC(=O)c2csc(Cc3ccc(Cl)cc3)n2)cc1,i,i,i,i,i
CCN1CCN(c2ccc(S(=O)(=O)N3CCCCC3)cc2NC(=O)Cc2c(F)cccc2Cl)CC1,i,-63,i,i,i
COc1ccc(CNC(=O)C(C)Sc2nc3ccccc3c(=O)n2CC2CCCO2)cc1 (stereo unspecified),5.8µM,i,i,i,i
Cc1cc(C)n(-c2ccc(Cl)c(C(=O)NCc3ccccc3)n2)n1,11.6µM,i,i,i,i
CCCCNC(=O)Cc1coc2ccc3ccccc3c12,i,i,i,i,i
CCOC(=O)c1c(C)[nH]c(C)c1C(=O)COC(=O)c1c(OC)cccc1OC,i,i,i,i,i
CC(C)(C)NC(=O)N1CCN(S(=O)(=O)c2ccc3c(c2)CCC3)CC1,i,i,i,i,i
CCCN1CNc2c(c(=O)[nH]c(=S)n2CCc2ccc(OC)cc2OC)C1,nt,nt,nt,i,i
C(=C\n1nnc2ccccc21)/c1ccc[nH]1,i,i,i,i,i
O=C(CCNS(=O)(=O)c1cccs1)N1CCN(c2cccc(C(F)(F)F)c2)CC1,16µM,i,i,i,i
CN(CC(=O)Nc1cccc(F)c1)CC(=O)Nc1cccc(S(=O)(=O)N2CCCCCC2)c1,18µM,?,?,i,i
CN(c1ccc(C(=O)N2CCCCCC2)cc1)S(=O)(=O)c1ccc(Cl)cc1,23µM,i,i,i,i
Cc1c(C(=O)N2CCC(C)(C(=O)NS(=O)(=O)C3CC3)C2)oc2ccccc12 (stereo unspecified),i,i,i,i,i
CCO[C@@H]1OC(C(=O)N2CCN(Cc3ccc4c(c3)OCO4)CC2)=C[C@H](C2CCCCC2)[C@H]1CCCO,i,-59.6,i,i,i
Cc1cccc(NC(=S)NNC(=O)c2csc(C(C)C)c2)c1,20.6µM,i,i,i,i
COc1ccc(Cl)cc1C(=O)NCc1ccco1,i,?,i,i,i
CCOC(=O)c1[nH]c2ccc(OC)cc2c1NC(=O)OC,i,i,i,i,i
CN(CC(=O)NCC(=O)Nc1ccc(F)cc1)CC(=O)Nc1ccc(Cl)c(C(F)(F)F)c1,?,-71.8,i,i,i
CC(C)(C)c1cc(NC(=O)Nc2ccc(Br)cc2Cl)no1,i,-56.7,i,i,i
CCN(CC)CCCN(C(=O)c1ccc(Br)cc1)c1nc(-c2ccc(OC)cc2)cs1,?,-81.5,?,?,?

# Compound activity as filed in PubChem BioAssay.
